Source: PubChem BioAssay
GPR151 ag: human GPR151 activation. PathHunter beta-arrestin GPR151 cells, luminescence. Q8TDV0. activation, % at 11.2 µM. AID 1508602. 650,000 compounds, 1% hits; in the data active means activation above about 4.9%;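 further: 0% = median of compound wells and 100% = cells with positive control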
Target sequence (Q8TDV0 whole entry, looked up): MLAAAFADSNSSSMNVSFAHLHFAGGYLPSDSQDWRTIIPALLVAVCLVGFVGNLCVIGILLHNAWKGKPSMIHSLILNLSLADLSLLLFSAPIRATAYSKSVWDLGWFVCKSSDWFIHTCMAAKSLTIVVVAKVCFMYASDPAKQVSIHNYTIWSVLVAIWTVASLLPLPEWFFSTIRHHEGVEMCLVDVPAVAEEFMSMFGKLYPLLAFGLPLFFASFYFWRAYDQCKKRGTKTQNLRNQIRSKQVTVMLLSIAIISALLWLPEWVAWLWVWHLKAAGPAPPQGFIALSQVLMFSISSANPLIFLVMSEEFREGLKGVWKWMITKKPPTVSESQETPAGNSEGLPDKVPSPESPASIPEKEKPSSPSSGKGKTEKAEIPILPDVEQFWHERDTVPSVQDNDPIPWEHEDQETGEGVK
MITF inh: inhibitors of human MITF; AlphaScreen MITF homodimerization, bead proximity signal; inhibition, % at 2.6 µM; 650,000 compounds, 0.91% hits; AID 1259374; in the data active means inhibition above about 50%;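 further: 0% = vehicle wells with protein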
TEAD-YAP block: TEAD-YAP interaction inhibition | HEK-TIYL cells, TEAD-Gal4/YAP UAS-luciferase luminescence | inhibition, % at 9.12 µM | 640,000 compounds, 1.4% hits | AID 1259422; in the data active means inhibition above about 32%;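 further: 0% = median of test compound wells and 100% = reference inhibitor wells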
FBW7 activator: activators of human E3 ligase FBW7. AlphaScreen FBW7–phospho-cyclin E peptide binding, activator screen. normalized activity (activation), % at 26.1 µM. Q969H0. 650,000 compounds, 0.13% hits. AID 1259310; in the data active means normalized activity above about 1.9%;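 further: purified mutant Fbw7 with reduced substrate affinity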
* hit, by the source's call. In the library only some 3.5% were active in any assay of this set; here they are far more common.

SMILES	GPR151 ag	MITF inh	TEAD-YAP block	FBW7 activator
COc1ccc(C)cc1-n1nnnc1SCC(=O)c1[nH]c(C)c(C(C)=O)c1C	0.0	11.6	32.7*	-0.1
COc1ccc(Br)cc1C1CC(=O)NC2=C1C(=O)CCC2 (stereo unspecified)	-1.0	9.9	47.0*	-0.5
COc1cc(-c2cn[nH]c2)cc2c(=O)[nH]c(C(N)c3cccc(Cl)c3)nc12 (stereo unspecified)	2.8	13.2	49.0*	0.1
Cc1ccc(-n2ncc3c(N4CCOCC4)ncnc32)cc1C	-7.0	9.7	78.7*	0.1
Cc1ccc(/C=C(\NC(=O)c2ccccc2)C(=O)NC2CC(C)(C)NC(C)(C)C2)cc1	1.2	13.0	-1.6	0.7
c1ccc(CN2CCC(N3CCN(Cc4ccc5c(c4)OCO5)CC3)CC2)cc1	0.3	-5.4	10.1	0.6
CCCS(=O)(=O)NCc1c(C)ncc2c1CCN(C(=O)c1csc3c1CCCC3)C2	0.8	1.3	-0.2	-0.1
Cc1ccc(NC2OC(C)C(O)C(O)C2O)cc1C (stereo unspecified)	-1.9	4.3	11.1	2.5*
CN(C)CCNC(=O)c1cc2c(-c3ccc(Cl)cc3)nn(C)c2s1	-1.3	11.4	68.5*	0.8
COc1ccc(CN2CCN(C(=O)c3cccnc3)CC2)c(OC)c1OC	0.7	31.6	10.4	0.0
Cn1/c(=N/N=C/c2ccc(C(=O)O)cc2)sc2ccccc21	-3.4	-6.0	-48.6	0.1
CC(C)(C)NS(=O)(=O)c1ccc(Cc2ccc(S(=O)(=O)NC(C)(C)C)cc2)cc1	-1.1	-3.7	37.4*	-0.1
COc1cc(OC)c(OC)cc1CNc1nc(C)c(-c2ccn(CCO)n2)s1	-0.3	14.7	37.1*	-0.1
Cc1cc(Cl)c(OCCn2ccnc2)c(Br)c1	-0.8	26.8	-16.5	-0.1
Cc1cc(C)c(C#N)c(SCC(=O)Nc2ccccn2)n1	-0.5	8.9	85.5*	0.2
COc1ccc(C2=CC(c3cc(OC)ccc3OC)n3ncnc3N2)cc1 (stereo unspecified)	-1.0	0.0	49.8*	-0.1
CC1CCCC(C)N1CCNc1nc2ccccc2c2nc(-c3cccnc3)nn12 (stereo unspecified)	-0.3	3.0	80.7*	0.5
Nc1c(C(=O)c2ccccc2)sc2nc3c(c(-c4cccs4)c12)CCC3	-0.8	-15.3	3.2	0.2
CC(=O)N1CCc2cc(C(=O)CN3CCN(c4ccc(Cl)cc4)CC3)ccc21	0.9	-2.1	44.5*	0.1
COc1cc(/C=C(\C(=O)c2ccc(C)cc2)c2nc3ccccc3o2)cc(OC)c1OC	0.8	8.5	68.9*	-0.1
COc1ccc(NC(=O)CN(C)S(=O)(=O)c2ccc3c(c2)CCC(=O)N3)cc1	-0.1	-0.7	-3.1	-0.2
CN(C)c1cccc(Nc2nc(Nc3ccc(N4CCOCC4)cc3)c3ncn(-c4ccsc4)c3n2)c1	-0.4	4.7	8.8	-0.2
CCCN(CCC)Cc1c(C(=O)N/N=C/c2ccc(O)cc2O)nnn1-c1nonc1N	0.3	35.7	71.0*	-0.3
O=C(Nc1ccccc1Cl)c1ccc(N2C(=O)c3cccnc3C2=O)cc1	-1.8	24.5	-21.8	-0.7
CC(=O)N(C(C)=O)N(C(C)=O)c1nc(N2CCOCC2)nc(N2CCOCC2)n1	2.3	-1.3	5.1	0.0
SMILES	GPR151 ag	MITF inh	TEAD-YAP block	FBW7 activator
COC(=O)/C=C\c1nn(-c2ccccc2)nc1C#N	-0.2	4.9	60.0*	-0.3
CC(=O)Nc1ccc(-n2c(C)cc(C=C3C(=O)c4ccccc4C3=O)c2C)cc1	-1.6	5.9	82.9*	0.3
NC(=S)N/N=C/c1cc(Cl)cc(Cl)c1O	-0.2	36.8	6.6	-2.5
O=C(NC1CC1)c1ccc(-c2nc(NCCO)c3ncn(-c4ccsc4)c3n2)cc1	1.6	-57.6	55.1*	0.2
COC(=O)CSc1nnc(-c2ccncc2)n1Cc1ccco1	-0.4	-8.4	7.6	-0.3
COc1ccc(-c2nc(Nc3cc(OC)c(OC)c(OC)c3)c3ncn(-c4ccccc4)c3n2)cc1	-1.3	16.2	-5.6	0.8
COc1ccccc1-n1c(CNC(=O)c2ccc(C(C)(C)C)cc2)n[nH]c1=S	1.5	-5.0	-5.4	-0.1
Cc1ccc(N2CC(C(=O)NCCc3ccc(Cl)cc3)CC2=O)cc1C (stereo unspecified)	0.3	-12.7	2.4	-0.1
COc1cc(OC)c(OC)cc1CNC1CCCc2ccccc21 (stereo unspecified)	0.7	43.8	4.2	0.0
COCCNC(=O)/C(=C\c1ccccc1F)NC(=O)c1ccc(C)cc1	-0.6	3.6	10.2	0.1
CC1c2cccn2CCN1S(=O)(=O)c1ccc(F)c(Cl)c1 (stereo unspecified)	0.1	18.1	-3.5	0.1
CCOC(=O)c1c(C(C)(C)C)oc2ccc(OC(=O)c3cccc(OC)c3)cc12	-1.4	2.0	8.5	0.0
O=C(NCc1cccc(C(F)(F)F)c1)C1CCN(c2ccc(Nc3ccc(-n4ccnc4)cc3)nn2)CC1	-3.2	10.9	34.7*	0.2
CCN(C(=O)CCl)c1nc(-c2ccc(Cl)cc2)cs1	1.2	5.4	-25.6	-0.1
Cc1cccc(Cn2cc(SCC(=O)NCc3ccco3)c3ccccc32)c1	2.8	-4.4	36.1*	-0.1
